This passage reports growth inhibition results from PubChem BioAssay (NCI).

Compounds without any hit were thinned out: in the full panel of roughly 79,000, 15% have a hit. Values without a mark were called inactive. Calls of active or inactive are those of the source. Rule as the data show it: active = growth inhibition above about 70%; inactive = the rest.

The nature of assay [1]: NCI Yeast Anticancer Drug Screen. Data for the rad50 strain (AID 155).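 Also: 0% = growth of vehicle-only cultures of the same strain.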 The settings on record: S. cerevisiae rad50 strain growth inhibition, stronger effect = higher value. Put shortly:
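Cells are treated with compound, grown, and their growth is then scored against vehicle-only cultures of the same repair-deficient yeast strain.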

Assay [2] is described as follows: NCI Yeast Anticancer Drug Screen. Data for the mec2-1 strain (AID 157). The note with it: S. cerevisiae mec2-1 strain, stronger effect = higher value. Put shortly:
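Vehicle-treated cultures served as reference for growth inhibition of compound-exposed mec2-1 yeast.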

Assay [3] can be described thus: NCI Yeast Anticancer Drug Screen. Data for the sgs1 mgt1 strain (AID 161).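 Also: 0% = growth of cultures given vehicle only.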 The note with it: S. cerevisiae sgs1 mgt1 strain, stronger effect = higher value. Put shortly: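 Test agents were incubated with a DNA-repair-mutant yeast strain. Growth was then read and compared against vehicle-treated controls.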
A short description of assay [4]: NCI Yeast Anticancer Drug Screen. Data for the cln2 rad14 strain (AID 165).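 Also: 0% = growth equal to vehicle treated cultures.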 The settings on record: S. cerevisiae cln2 rad14 strain, stronger effect = higher value. Put shortly:
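Each compound was tested on cln2 rad14 yeast. Inhibition of growth was calculated against vehicle-exposed controls.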

Assay [5] in a line: NCI Yeast Anticancer Drug Screen. Data for the bub3 strain (AID 167). The settings on record: S. cerevisiae bub3 mutant strain, stronger effect = higher value. Put shortly: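 Part of a panel of yeast mutants defective in DNA damage repair or cell cycle regulation. Each strain is grown with compound, and inhibition is calculated relative to solvent-treated cultures.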
The nature of assay [6]: NCI Yeast Anticancer Drug Screen. Data for the mlh1 rad18 strain (AID 175). The settings on record: S. cerevisiae mlh1 rad18 strain growth inhibition, stronger effect = higher value. Put shortly:
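Vehicle-treated cultures served as the reference for growth inhibition in a yeast strain carrying DNA damage repair alterations exposed to each compound.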

The mark [7] stands for this setting: at 5.0 µM (retest, dose inferred, filed as 0.5).
Where [8] appears, read: at 50.0 µM (retest, dose inferred, filed as 5.0).

`COc1ccc(CN2COc3c(cc(C)c4cccnc34)C2)cc1`: the growth inhibition in assay [1] (setting [7]) is 14%; in assay [1] (setting [8]), 92% (active); in assay [1] (at 50.0 µM), 65%; in assay [2] (setting [7]), 8%; in assay [2] (setting [8]), 93% (active); in assay [2] (at 50.0 µM), 47.5%. Besides, the growth inhibition in assay [3] (setting [7]) was 23%; in assay [3] (setting [8]), 92% (active); in assay [3] (at 50.0 µM), 64.1%; in assay [4] (setting [7]), 16%; in assay [4] (setting [8]), 93% (active); in assay [4] (at 50.0 µM) it was 39.9%. In addition, the growth inhibition in assay [5] (setting [7]) is -3%; in assay [5] (setting [8]) it was 95% (active); in assay [5] (at 50.0 µM), 61.4%; in assay [6] (setting [7]), 20%; in assay [6] (setting [8]), 93% (active); in assay [6] (at 50.0 µM) it was 79.9% (active).
In the case of `CCCCN(CCCC)c1ccc2c(c1)C(O)c1ccccc1-2` (stereo not given), the growth inhibition in assay [1] (setting [7]) is 6%; in assay [1] (setting [8]) it was 81% (active); in assay [1] (at 50.0 µM), 76.5% (active); in assay [2] (setting [7]), 2%; in assay [2] (setting [8]), 74% (active); in assay [2] (at 50.0 µM), 59.2%. Further, the growth inhibition in assay [3] (setting [7]) was 4%; in assay [3] (setting [8]) it was 78% (active); in assay [3] (at 50.0 µM), 88.1% (active); in assay [4] (setting [7]) it was 5%; in assay [4] (setting [8]) it was 85% (active); in assay [4] (at 50.0 µM), 74.8% (active). Also, the growth inhibition in assay [5] (setting [7]) is 0%; in assay [5] (setting [8]) it was 77% (active); in assay [5] (at 50.0 µM), 82% (active); in assay [6] (setting [7]), 15%; in assay [6] (setting [8]), 72% (active); in assay [6] (at 50.0 µM), 85.2% (active).
`N=C1C(=O)c2ccccc2-c2ccccc21`: the growth inhibition in assay [1] (setting [7]) was -93%; in assay [1] (setting [8]) it was 97% (active); in assay [1] (at 50.0 µM) it was 96.3% (active); in assay [2] (setting [7]), -25%; in assay [2] (setting [8]), 99% (active); in assay [2] (at 50.0 µM) it was 96.3% (active). Besides, the growth inhibition in assay [3] (setting [7]) is -35%; in assay [3] (setting [8]), 98% (active); in assay [3] (at 50.0 µM), 97.3% (active); in assay [4] (setting [7]), -75%; in assay [4] (setting [8]), 98% (active); in assay [4] (at 50.0 µM), 91.3% (active). Also, the growth inhibition in assay [5] (setting [7]) is -20%; in assay [5] (setting [8]), 97% (active); in assay [5] (at 50.0 µM), 97% (active); in assay [6] (setting [7]), -86%; in assay [6] (setting [8]), 97% (active); in assay [6] (at 50.0 µM), 95.7% (active).
Take `COc1ccc(C(c2c(O)c3ccccc3oc2=O)N2CCOCC2)c(OC)c1` (stereo not given): the growth inhibition in assay [1] (setting [7]) was -4%; in assay [1] (setting [8]), 3%; in assay [1] (at 50.0 µM), 33.4%; in assay [2] (setting [7]), -6%; in assay [2] (setting [8]), 19%; in assay [2] (at 50.0 µM), 23.1%. The growth inhibition in assay [3] (setting [7]) was -4%; in assay [3] (setting [8]), 4%; in assay [3] (at 50.0 µM) it was 35.6%; in assay [4] (setting [7]) it was 3%; in assay [4] (setting [8]), -3%; in assay [4] (at 50.0 µM) it was 20.3%. The growth inhibition was -2% in assay [5] (setting [7]); 0% in assay [5] (setting [8]); 69.2% in assay [5] (at 50.0 µM); -7% in assay [6] (setting [7]); -3% in assay [6] (setting [8]); 43.4% in assay [6] (at 50.0 µM).
For `CC1=C(C(=O)OCCO[N+](=O)[O-])C(c2cccc([N+](=O)[O-])c2)C(C(=O)OC(C)C)=C(C)N1` (stereo not given), the growth inhibition in assay [1] (setting [7]) is 13%; in assay [1] (setting [8]) it was 91% (active); in assay [1] (at 50.0 µM), 79.2% (active); in assay [2] (setting [7]), 10%; in assay [2] (setting [8]) it was 92% (active); in assay [2] (at 50.0 µM), 83% (active). Also, the growth inhibition in assay [3] (setting [7]) was -22%; in assay [3] (setting [8]), 91% (active); in assay [3] (at 50.0 µM) it was 87.5% (active); in assay [4] (setting [7]) it was -3%; in assay [4] (setting [8]) it was 87% (active); in assay [4] (at 50.0 µM) it was 81.5% (active). Moreover, the growth inhibition in assay [5] (setting [7]) is -3%; in assay [5] (setting [8]), 88% (active); in assay [5] (at 50.0 µM), 85.3% (active); in assay [6] (setting [7]), 12%; in assay [6] (setting [8]), 95% (active); in assay [6] (at 50.0 µM) it was 71% (active).
Turning to `Cc1ccnc2ccc3ccccc3c12`, the growth inhibition in assay [1] (setting [7]) is -142%; in assay [1] (setting [8]), 22%; in assay [1] (at 50.0 µM), -17.9%; in assay [2] (setting [7]), -48%; in assay [2] (setting [8]), -38%; in assay [2] (at 50.0 µM), -1%. For the same molecule, the growth inhibition is -63% in assay [3] (setting [7]); -21% in assay [3] (setting [8]); 20.4% in assay [3] (at 50.0 µM); -62% in assay [4] (setting [7]); -49% in assay [4] (setting [8]); 22.3% in assay [4] (at 50.0 µM). Further, the growth inhibition in assay [5] (setting [7]) is -67%; in assay [5] (setting [8]), -18%; in assay [5] (at 50.0 µM) it was 31%; in assay [6] (setting [7]), -138%; in assay [6] (setting [8]), -55%; in assay [6] (at 50.0 µM), 33.3%.
On to `CC(C)CC(N)C(=O)NNc1ccccc1` (stereo not given), for which the growth inhibition in assay [1] (setting [7]) is 29%; in assay [1] (setting [8]), 94% (active); in assay [1] (at 50.0 µM), 96.8% (active); in assay [2] (setting [7]), 23%; in assay [2] (setting [8]), 96% (active); in assay [2] (at 50.0 µM), 84.2% (active). Further, the growth inhibition in assay [3] (setting [7]) was 30%; in assay [3] (setting [8]) it was 97% (active); in assay [3] (at 50.0 µM) it was 88.6% (active); in assay [4] (setting [7]) it was 19%; in assay [4] (setting [8]), 83% (active); in assay [4] (at 50.0 µM), 94.2% (active). Moreover, the growth inhibition was 37% in assay [5] (setting [7]); 96% (active) in assay [5] (setting [8]); 97.5% (active) in assay [5] (at 50.0 µM); 72% (active) in assay [6] (setting [7]); 99% (active) in assay [6] (setting [8]); 98% (active) in assay [6] (at 50.0 µM).
For `CCCCCCCCCCCCCCCCN`, the growth inhibition in assay [1] (setting [7]) was 98% (active); in assay [1] (setting [8]), 97% (active); in assay [1] (at 50.0 µM), 99% (active); in assay [2] (setting [7]) it was 20%; in assay [2] (setting [8]), 99% (active); in assay [2] (at 50.0 µM), 99.4% (active). The growth inhibition in assay [3] (setting [7]) was 99% (active); in assay [3] (setting [8]) it was 98% (active); in assay [3] (at 50.0 µM) it was 99.2% (active); in assay [4] (setting [7]) it was 54%; in assay [4] (setting [8]), 97% (active); in assay [4] (at 50.0 µM), 98.8% (active). In addition, the growth inhibition was 98% (active) in assay [5] (setting [7]); 98% (active) in assay [5] (setting [8]); 98.8% (active) in assay [5] (at 50.0 µM); 98% (active) in assay [6] (setting [7]); 98% (active) in assay [6] (setting [8]); 98.7% (active) in assay [6] (at 50.0 µM).
For `CCCCN1CSC(=S)N(Cc2ccccc2)C1`, the growth inhibition in assay [1] (setting [7]) was 2%; in assay [1] (setting [8]) it was 38%; in assay [1] (at 50.0 µM), 32.8%; in assay [2] (setting [7]) it was 3%; in assay [2] (setting [8]), 3%; in assay [2] (at 50.0 µM) it was -21.7%. In addition, the growth inhibition in assay [3] (setting [7]) is 13%; in assay [3] (setting [8]), 30%; in assay [3] (at 50.0 µM) it was 10.3%; in assay [4] (setting [7]) it was 30%; in assay [4] (setting [8]) it was 25%; in assay [4] (at 50.0 µM), -41.1%. Besides, the growth inhibition is 5% in assay [5] (setting [7]); 38% in assay [5] (setting [8]); 23.8% in assay [5] (at 50.0 µM); -10% in assay [6] (setting [7]); 38% in assay [6] (setting [8]); 31.4% in assay [6] (at 50.0 µM).
Regarding `COc1cc(OC)cc(C2SCC(=O)N2c2nncs2)c1` (stereo not given), the growth inhibition in assay [1] (setting [7]) is 2%; in assay [1] (setting [8]), 2%; in assay [1] (at 50.0 µM), 20.2%; in assay [2] (setting [7]) it was -5%; in assay [2] (setting [8]) it was -3%; in assay [2] (at 50.0 µM), 97% (active). Besides, the growth inhibition in assay [3] (setting [7]) was 0%; in assay [3] (setting [8]) it was 2%; in assay [3] (at 50.0 µM) it was 55.5%; in assay [4] (setting [7]), -2%; in assay [4] (setting [8]) it was 2%; in assay [4] (at 50.0 µM) it was 98.8% (active). Also, the growth inhibition in assay [5] (setting [7]) was 1%; in assay [5] (setting [8]) it was 13%; in assay [5] (at 50.0 µM) it was 98.6% (active); in assay [6] (setting [7]), 0%; in assay [6] (setting [8]), 4%; in assay [6] (at 50.0 µM), 96.8% (active).
